Our source for the sensor-assay potency score (higher = more potent) values is the OligoGym collection.

What all share (assay): pooled miR-30 sensor sort-seq; sequence = guide strand
Holding throughout (conditions): shRNA

Test [1] concerns the target XKRX.
Test [2] deals with YARS.
Test [3] has as its target YWHAG.
Test [4] has as its target YY2.
Test [5] has as its target YY1AP1.
The target of test [6] is ZBTB24.
The target in test [7] is ZBTB8A.
The target of test [8] is ZDHHC6.
Test [9] addresses ZMAT5.
Test [10] concerns the target ZNF146.
Test [11] addresses ZNF135.
Test [12] deals with ZNF169.
Test [13] deals with ZNF160.
Further: reference of the scale not given here.

For the sequence TCTATTAGCATCTTCTTTCGGG, the sensor-assay potency score (higher = more potent) in [1] was 0.547.
Turning to TTTTGCTGCCTGTTAATCCTGG, in test [2], the sensor-assay potency score (higher = more potent) was -0.733.
In the case of TTCTTCACATCCTCCTTCCGAT, in test [2], the sensor-assay potency score (higher = more potent) was -0.429.
In the case of TTCGCTGTAGGCCTTCTCGGAG, in test [3], the sensor-assay potency score (higher = more potent) is -0.969.
TGAATCTACAGAACAGTCCAGA registered a sensor-assay potency score (higher = more potent) in test [3] of 0.0332.
With TCAAGTACTCGGAATAATCAGG, in test [4], the sensor-assay potency score (higher = more potent) was -0.787.
With TTTTTCTAGGCCTTGATCTGAG, the sensor-assay potency score (higher = more potent) in test [5] was -0.00665.
As to TGTCAAGAGCTGAACATGCTGC, the sensor-assay potency score (higher = more potent) in [5] is -0.313.
Regarding TAGCTGGTTGTCTGAGTCGCAA, the sensor-assay potency score (higher = more potent) in [4] is -1.47.
The same measure, in the same setting: then TTTAGTAAATTCTGCCAGCTGT, with -0.34.
Regarding AATACCAGCACAGCTAGCCTGA, the sensor-assay potency score (higher = more potent) in [3] is -0.754.
For the sequence TTCTAAGTCTGTCAGTCTGGGA, the sensor-assay potency score (higher = more potent) in test [3] was -0.946.
On to TTAAATTCTGCAGTTGCTCTGG, for which the sensor-assay potency score (higher = more potent) in [6] is 0.17.
For TAGGGGACCACATAGTCACGGA, the sensor-assay potency score (higher = more potent) in test [4] was -0.62.
For the sequence TACTGGACGCTTTCCGTCGGAA, in [4], the sensor-assay potency score (higher = more potent) is -1.27.
In test [5], TTTGCTTCCTTTTCGTGTCGGA returned a sensor-assay potency score (higher = more potent) of 0.308.
As to TCGTCTTCAATGCTATCCGGGA, the sensor-assay potency score (higher = more potent) in test [4] was -0.643.
For TTAAGACATATCCTGGTGCTAC, the sensor-assay potency score (higher = more potent) in test [5] is -0.46.
Sequence TTTAAGTTTTCTTTTCATCTGA registered a sensor-assay potency score (higher = more potent) in test [3] of 0.297.
In test [5], TAGAAGGTACTTGTTGTCCTCA registered a sensor-assay potency score (higher = more potent) of 0.0643.
In the case of TTCTGCTCCCACTTCCTCGTGC, the sensor-assay potency score (higher = more potent) in [4] is 0.239.
Take TTCAGGTAGAACACTTTGCTCT: the sensor-assay potency score (higher = more potent) in [3] is -0.452.
With TTGACTGAGCGAACTTCCTGTT, the sensor-assay potency score (higher = more potent) in test [4] was -0.213.
With TTCAAACAGATCTTCCATCAGC, the sensor-assay potency score (higher = more potent) in test [5] was -0.176.
TGTTCTCTGACAATCCTTCTTG: the sensor-assay potency score (higher = more potent) in test [5] was -0.0122.
Take TGTCTGAGTCGCAATAGCCCAC: the sensor-assay potency score (higher = more potent) in test [4] is -0.97.
TTCCATCTTGACAACTTCCTCT returned a sensor-assay potency score (higher = more potent) in [5] of 0.35.
For TTAGGGATAACAACCACTGGGG, in test [6], the sensor-assay potency score (higher = more potent) was -0.555.
As to TTAACCACAAAGTTTTGTCTAT, in test [6], the sensor-assay potency score (higher = more potent) was -0.0895.
Sequence TTTGACCTGCATTTGCTTCTGC yielded a sensor-assay potency score (higher = more potent) in test [4] of 0.61.
Sequence TTTAACCTTCTCTACCTCCTTC gave a sensor-assay potency score (higher = more potent) in [5] of 0.0131.
TAAACCATAAGGATGAATGAGA: in test [3], the sensor-assay potency score (higher = more potent) is -0.514.
For the sequence TTAATACTGTCAACTAATCAGA, the sensor-assay potency score (higher = more potent) in [3] is -0.755.
On to TTACACTGTTCCATGTCTGTAG, for which the sensor-assay potency score (higher = more potent) in test [3] turned out to be 0.201.
For the sequence TTAAGTTTTCTTTTCATCTGAA, the sensor-assay potency score (higher = more potent) in test [3] was 0.563.
As to TTGAGCTCTCAAGAAAAGCTTT, the sensor-assay potency score (higher = more potent) in test [4] is -0.69.
Turning to TTGTGTCTGCAACATAAGCATT, the sensor-assay potency score (higher = more potent) in [4] is -1.56.
In the case of TTGCTGTATCGACTCTGGCTTG, the sensor-assay potency score (higher = more potent) in test [6] is -0.983.
TTCCTCTGTAGCATCTTCAGGT registered a sensor-assay potency score (higher = more potent) in [5] of 0.0483.
Same read-out and setting: then TAAAGTTAGCTTGAGGCTCAGC, with -0.69.
As for TCCTTCTCTATCTTCTCCCGGT, in test [3], the sensor-assay potency score (higher = more potent) is -0.85.
Regarding TTGTACTTAAAGACCTTGCCAC, the sensor-assay potency score (higher = more potent) in test [6] was -0.0819.
Turning to TTGAGAAGTATTCACTACTGGC, the sensor-assay potency score (higher = more potent) in test [6] was 0.328.
Same read-out and setting: then TTGGTGGTCAGAGCCTTGCTGC, with -1.29.
In test [5], ATGAACTTCCTTACACTGGGGT gave a sensor-assay potency score (higher = more potent) of 0.289.
As to TTCTACAATCTCCACATAGGAT, the sensor-assay potency score (higher = more potent) in test [7] was -0.772.
For TGAAATTCACACTTCCTCCAGT, the sensor-assay potency score (higher = more potent) in test [8] is -0.0351.
TCTTCTATTACTTTATAGCGAA: the sensor-assay potency score (higher = more potent) in test [8] is -0.958.
For AAAATCTGCAGTTGGAGCCAAA, the sensor-assay potency score (higher = more potent) in [9] was -1.1.
Consider TTACATTCGAAAAGCTTCTCGC, for which the sensor-assay potency score (higher = more potent) in test [10] is -0.0579.
In [11], TATTTCTTCAGAGATGCCTTGC yielded a sensor-assay potency score (higher = more potent) of 0.235.
In turn, TTCAACATTGTGTCTGACCCCC yielded a sensor-assay potency score (higher = more potent) in [12] of 0.288.
As for TAAGGTGTGACTTCTGGCCAAG, in [12], the sensor-assay potency score (higher = more potent) was -0.969.
As for TGAATTTTGAGTGAAAACCTTG, the sensor-assay potency score (higher = more potent) in [13] is -0.306.
Turning to TTCCACAAACATTGCATTCGTA, the sensor-assay potency score (higher = more potent) in test [10] turned out to be 0.428.
As for TTCGTCGCCTTGCTCCAGCTGT, in test [12], the sensor-assay potency score (higher = more potent) is -0.551.
The same measure, in the same setting: then TTTCACTAGAGCATCTTGGAGC, with -0.176.
As to TCAAACGTCACTTGCTCCGGGT, the sensor-assay potency score (higher = more potent) in test [11] is -0.579.
As to TTCTGTACTGCTCTTCTCTTTT, the sensor-assay potency score (higher = more potent) in [13] is -0.536.
Take TTTCTTAATGAGCTGTCGGGGC: the sensor-assay potency score (higher = more potent) in [12] was -0.62.
As for TAAACAACAGGTATTGCTCTTT, the sensor-assay potency score (higher = more potent) in test [13] amounted to 0.3.
TTTATGAGGTACTTCTTCTGGC: the sensor-assay potency score (higher = more potent) in [10] came to 0.438.
Take TAGGCTTGAACGAACACTGAAG: the sensor-assay potency score (higher = more potent) in test [13] is -0.806.
As to TGTTCGATAAGTGCTGAGCTGT, the sensor-assay potency score (higher = more potent) in test [11] is -0.66.
In turn, TTTATCACCTGAATGAATCCTC gave a sensor-assay potency score (higher = more potent) in test [10] of 0.519.
Take TTGCTTTAGAACTGACAGTTTG: in [11], the sensor-assay potency score (higher = more potent) is -1.45.
TATGTTTACATGATGTCTCTTG registered a sensor-assay potency score (higher = more potent) in [13] of 0.273.
On to ATGTTTAATGACATACTGCTTT, for which, in [10], the sensor-assay potency score (higher = more potent) was -0.84.
With TAGCGCATATTGTCTGAGGAGC, the sensor-assay potency score (higher = more potent) in test [12] was -1.15.
Regarding TAGAGCATCTTGGAGCTTCTAG, in [12], the sensor-assay potency score (higher = more potent) was -0.619.
On to TTCTATGTCTCTTCTGTCGCGT, for which, in test [13], the sensor-assay potency score (higher = more potent) amounted to 0.15.
As to TAGAAGGAGGGCTATCTTCTGG, the sensor-assay potency score (higher = more potent) in test [12] is -0.694.
Take ATATTGTCTGAGGAGCTGCGAG: in test [12], the sensor-assay potency score (higher = more potent) was -1.34.
For the sequence ATGAATATCAGAGTCAACCTGC, in [11], the sensor-assay potency score (higher = more potent) turned out to be 0.469.
Regarding TCCACAAACATTGCATTCGTAA, the sensor-assay potency score (higher = more potent) in [10] was -1.11.
On to TTACCTATTACTCTCCTCCCAC, for which the sensor-assay potency score (higher = more potent) in [13] is -0.496.
As for TTTTGAGTGAAGCTCTTGCCAC, the sensor-assay potency score (higher = more potent) in test [13] is -0.929.
Regarding TTGATCTCTTTTACCTTCTTTC, the sensor-assay potency score (higher = more potent) in test [13] is -0.844.
For the sequence TTGAGAACTGAGAGAAAGCTTT, the sensor-assay potency score (higher = more potent) in test [10] was -0.35.
In the case of TGTCTTTCCAACACCACTGTGT, the sensor-assay potency score (higher = more potent) in test [13] turned out to be 0.215.
With TTTCTAATGAAAGCTTTCCCAC, the sensor-assay potency score (higher = more potent) in test [10] was -1.05.
Turning to TTGATAAGGTCTGATCTCTGGC, the sensor-assay potency score (higher = more potent) in [12] worked out at 0.151.
Regarding TTGGATTTGCCACTGAAGGTTT, the sensor-assay potency score (higher = more potent) in test [10] was -0.469.
TTTTTCACTAGAGCATCTTGGA came in with a sensor-assay potency score (higher = more potent) in test [12] of 0.14.
In test [10], TTAAAGTTAACCTCATTCGTGG yielded a sensor-assay potency score (higher = more potent) of 0.427.
With TTTCTTGCTATTTTCACACAGC, the sensor-assay potency score (higher = more potent) in [13] is -0.0844.
Take TTAACCTCATTCGTGGTGCTTT: in test [10], the sensor-assay potency score (higher = more potent) was -0.543.
Turning to TCTATGTCTCTTCTGTCGCGTT, in test [13], the sensor-assay potency score (higher = more potent) was -0.213.
For the sequence TTTTATGAGGTACTTCTTCTGG, the sensor-assay potency score (higher = more potent) in test [10] is -0.457.
On to TATTGTCTGAGGAGCTGCGAGC, for which the sensor-assay potency score (higher = more potent) in [12] was -1.19.
